Source: PubChem BioAssay (Tox21)
Results filed as inconclusive are left out. Where a call stands in place of a potency, no number is given. Calls of active or inactive are those of the source. The call rests on the fitted dose curve; in most records, active means well fitted inhibition curve with a large enough effect in the signal ratio in the repeat runs (not every such curve was filed as active); inconclusive means weak or mixed curves, or effect the other way; inactive means flat fitted curve, though single readings scatter; the % refers to the signal ratio.

assay: cAMP Responsive Elements (CRE) small molecule antagonists, cell-based qHTS assay (AID 1963591); conditions: CRE-bla HEK293T, beta-lactamase FRET ratio; series mostly up to 92.4 µM
Text: U.S. Tox21 Program National Center for Advancing Translational Sciences [NCATS] Division of Preclinical Innovation [DPI] U.S. Environmental Protection Agency [EPA] National Institutes of Environmental Health Sciences [NIEHS] National Toxicology Program [NTP] U.S. Food and Drug Administration [FDA] Tox21 Assay Overview: CREB (cyclic-AMP Responsive Element Binding Protein) is a cellular transcription factor. It binds to certain DNA sequences called cAMP Responsive Elements (CRE) and regulates the transcription of the genes. […] This cell line can be used to find agonists/antagonists of the cyclic AMP signaling pathway. The activation of the report gene under culture conditions can be detected by fluorescence intensity. This cell line has been used to screen the Tox21 10K compound library to […].
Tox21 Assay Protocol Summary: CRE-bla Hek 293T cells were suspended in assay medium (DMEM containing 10% dialyzed FBS, 0.1 mM NEAA, 1 mM sodium pyruvate and 25 mM HEPES) and dispensed at 2,000 cells/4 uL /well into 1536-well black wall/clear bottom plates using a Multidrop Combi (ThermoFisher Scientific, Waltham, MA) dispenser. After the assay plates were incubated at 37 C/5% CO2 for 18 hrs, 23 nL of compounds dissolved in DMSO, positive controls or DMSO only was transferred to the assay plate by a pintool workstation (Kalypsys, San Diego, CA), followed by addition of 1 […] uL of 1.25uM NKH477 (0.25 uM as final concentration) in assay medium using a Flying Reagent Dispenser (Aurora Discovery, San Diego, CA). The plates were incubated at 37 C and 5% CO2 for 3 hrs. Then 1 uL of LiveBLAzer B/G FRET substrate (Invitrogen, Carlsbad, CA) was added to each well using Bioraptr Flying Reagent Dispenser (FRD, Aurora Discovery, San Diego, CA). The plates were incubated at room temperature for 2 h.
Potency means the concentration at half of the fitted maximal effect.

Row | SMILES | Potency
1 | O=C1NC(=O)C(=O)C(=O)N1 | inactive
2 | FC(F)OC(F)(F)C(F)Cl (stereo not given) | inactive
3 | C[C@H](CN1CCOCC1)C(C(=O)N1CCCC1)(c1ccccc1)c1ccccc1 | inactive
4 | CCCCOC(C)=O | inactive
5 | NC(=O)CS(=O)C(c1ccccc1)c1ccccc1 (stereo not given) | inactive
6 | Cc1cc(C(F)(C(F)(F)F)C(F)(F)F)ccc1NC(=O)c1cccc(I)c1C(=O)NC(C)(C)CS(C)(=O)=O | inactive
7 | N[C@@H](Cc1ccc(Oc2cc(I)c(O)c(I)c2)c(I)c1)C(=O)O | inactive
8 | CCOc1cc(Oc2ccc(C(F)(F)F)cc2Cl)ccc1[N+](=O)[O-] | inactive
9 | CCC1(c2ccccc2)C(=O)NC(=O)NC1=O | inactive
10 | CCCCCl | inactive
11 | O=Cc1ccc2c(c1)OCO2 | inactive
12 | O=C(NC(O)C(Cl)(Cl)Cl)NC(O)C(Cl)(Cl)Cl (stereo not given) | inactive
13 | CCOC(=O)/C=C(C)/C=C/C[C@@H](C)CCCC(C)C | inactive
14 | c1ccc2nc(N3CCNCC3)ccc2c1 | inactive
15 | O=[Se]=O | inactive
16 | O=C(CCl)C(Cl)Cl | 21.9 µM (active)
17 | OC(c1ccccc1)(c1ccccc1)C1CCNCC1 | inactive
18 | CC(C)COP(=O)(OCC(C)C)OCC(C)C | inactive
19 | COc1ccc2c(c1OC)CN1CCc3cc4c(cc3C1C2)OCO4 (stereo not given) | inactive
20 | ClCCCCBr | inactive

Row | SMILES | Potency
21 | O=C(O)CBr | inactive
22 | O=C(NC(=O)c1c(F)cccc1F)Nc1cc(Cl)c(OC(F)(F)C(F)F)c(Cl)c1 | inactive
23 | Cc1cc(C)nc(Nc2ccccc2)n1 | inactive
24 | CNP(=O)(OC)Oc1ccc(C(C)(C)C)cc1Cl (stereo not given) | inactive
25 | CC(c1ccccc1)(c1ccc(O)cc1)c1ccc(O)cc1 | inactive
26 | O=C1OC(c2ccc(O)c(S(=O)(=O)O)c2)(c2ccc(O)c(S(=O)(=O)O)c2)c2c(Br)c(Br)c(Br)c(Br)c21 | inactive
27 | ClC(Cl)=C(Cl)Cl | inactive
28 | O=P(O)(O)c1ccccc1 | inactive
29 | Clc1ccc2ccccc2c1 | inactive
30 | CN | inactive
31 | CC1=C2C[C@H]3[C@@H](CC=C4C[C@@H](O)CC[C@@]43C)[C@@H]2CC[C@]12O[C@@H]1C[C@H](C)CN[C@H]1[C@H]2C | inactive
32 | COCc1cnc(C2=NC(C)(C(C)C)C(=O)N2)c(C(=O)O)c1 (stereo not given) | inactive
33 | O=CCCl | inactive
34 | Cc1ncsc1CCCl | inactive
35 | ClC1=C(Cl)C2(Cl)C(CBr)CC1(Cl)C2(Cl)Cl (stereo not given) | inactive
36 | CCN[C@H](C)Cc1cccc(C(F)(F)F)c1 | inactive
37 | COc1ccc(-c2ccccc2)cc1NNC(=O)OC(C)C | inactive
38 | C=C(C)[C@H]1CN[C@H](C(=O)O)[C@H]1CC(=O)O | inactive
39 | C=CCC1([C@H](C)CCC)C(=O)NC(=O)NC1=O | inactive
40 | Nc1ccc([N+](=O)[O-])cc1[N+](=O)[O-] | inactive
